The results in this text go back to PubChem BioAssay (NCATS).

Where “and” joins values, the source holds several entries; their conditions need not be identical. Equal entries are not always repeated. Inconclusive results are not listed. A number with no mark means an inactive call. Calls of active or inactive are those of the source. The call rests on the fitted dose curve; in most records, active means well fitted curve in the direction sought with a large enough effect; inconclusive means small, poorly fitted or top-dose-only effect, or another doubt; inactive means no such curve, though single readings can be large; an effect the other way counts as inactive or inconclusive.

Assay [1] concerns the target Furin (Homo sapiens) (UniProt P09958). Description: Furin counterscreen qHTS for Zika virus inhibitors (AID 1347149). Further: nearly all actives have a fitted effect of over 70% in size.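 On activity change, negative = inhibition: purified recombinant full-length human furin enzyme at 5 nM; fluorescence gain from furin cutting a BOC-RVRR-AMC peptide substrate over 15 min; top concentration of the series differs between compounds; plate controls were no-inhibitor control for no effect and no-enzyme control for full effect.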 The method in brief: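 Counterscreen measures cleavage of 2 microM BOC-RVRR-AMC, below its ~15 microM Km, by 5 nM full-length human furin at pH 7.0 after a 15-min compound preincubation. Inhibition derives from the 15-min fluorescence increase at 37C.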
A general note: Counterscreens check selectivity or assay interference.

The test system of assay [2] is Zika virus NS2B-NS3 protease (linked construct). Description: Confirmatory screen NINDS AMC qHTS for Zika virus inhibitors (AID 1347152). Further: nearly all actives have a fitted effect of over 70% in size.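 On activity change, negative = inhibition: AMC fluorescence gain from cleaved Bz-Nle-KRR-AMC substrate over 15 min; top concentration of the series differs between compounds; 0% = no-inhibitor control and -100% = no-enzyme control.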 The method in brief:
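Enzyme (1 nM, linked construct) was preincubated with compound for 15 minutes at room temperature in 10 mM Tris-HCl pH 8.0 with 0.01% Tween 20. Bz-Nle-Lys-Arg-Arg-AMC was then added to 10 microM, and AMC fluorescence was recorded immediately and after 15 minutes.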
For orientation: qHTS replaces the single test concentration by a dilution series.

The test system of assay [3] is Zika virus NS2B-NS3 protease (unlinked complex). Put plainly: Confirmatory screen GU AMC qHTS for Zika virus inhibitors (AID 1347153). Further: nearly all actives have a fitted effect of over 70% in size.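 On Potency: enzyme at 25 nM with substrate at 10 µM below its Km of 18.3 µM.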 The method in brief: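 Compounds were preincubated 15 min at room temperature with 25 nM noncovalent NS2B-NS3 protease at pH 8.0; AMC substrate added at 10 microM and 15-min fluorescence gain (340/450 nm) converted to percent inhibition, fitted 4-parameter.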

The subject of assay [4] is Zika virus NS2B-NS3 protease. Description: Primary screen GU AMC qHTS for Zika virus inhibitors (AID 1347154). Further: nearly all actives have a fitted effect of over 70% in size.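 On activity change, negative = inhibition: 0% = no-inhibitor control and -100% = no-enzyme control.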 The method in brief:
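Unlinked Zika NS2B hydrophilic domain/NS3 protease domain noncovalent complex (25 nM final) in 10 mM Tris-HCl pH 8.0, 0.01% Tween 20, with AMC peptide substrate. Fluorescence (ex 340, em 450 nm) change over 15 min, room temperature; percent inhibition fitted to 4-parameter Hill equation.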

Assay [5] can be described thus: qHTS of pediatric cancer cell lines to identify multiple opportunities for drug repurposing: Confirmatory screen for control Hh wild type fibroblast cells (AID 1347121). Further: nearly all actives have a fitted effect of over 70% in size. The method in brief:
(§1)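 Cells (500-1,000/well) in growth media were settled 5 h at 37 degrees C, then given compounds for 48 h. Viability was read as CellTiter-Glo luminescence. Primary runs used MIPE at 11 points (0.78 nM-46 µM) and NPC at 8 points (0.59 nM-46 µM); follow-ups used 11 points.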

The nature of assay [6]: qHTS of pediatric cancer cell lines to identify multiple opportunities for drug repurposing: Confirmatory screen for U-2 OS cells (AID 1347122). Further: nearly all actives have a fitted effect of over 65% in size. The method in brief:
as §1

Assay [7] in a line: qHTS of pediatric cancer cell lines to identify multiple opportunities for drug repurposing: Confirmatory screen for Rh41 cells (AID 1347123).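 Further: 48 h compound exposure; nearly all actives have a fitted effect of over 60% in size.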 The method in brief:
as §1

The nature of assay [8]: qHTS of pediatric cancer cell lines to identify multiple opportunities for drug repurposing: Confirmatory screen for Rh18 cells (AID 1347125). Further: nearly all actives have a fitted effect of over 55% in size. The method in brief: as §1
Assay [9] is described as follows: qHTS of pediatric cancer cell lines to identify multiple opportunities for drug repurposing: Confirmatory screen for Rh30 cells (AID 1347126). Further: nearly all actives have a fitted effect of over 55% in size. The method in brief: as §1
A short description of assay [10]: qHTS of pediatric cancer cell lines to identify multiple opportunities for drug repurposing: Confirmatory screen for OHS-50 cells (AID 1347128).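 Further: compound exposure lasted 48 h at 37 degrees C; nearly all actives have a fitted effect of over 55% in size.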 The method in brief:
as §1

Assay [11] is described as follows: qHTS of pediatric cancer cell lines to identify multiple opportunities for drug repurposing: Confirmatory screen for SK-N-SH cells (AID 1347129).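 Further: cells exposed to compound for 48 h before viability read; nearly all actives have a fitted effect of over 60% in size.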 The method in brief: as §1
Assay [12] in a line: qHTS of pediatric cancer cell lines to identify multiple opportunities for drug repurposing: Confirmatory screen for BT-37 cells (AID 1347117).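 Further: viability measured after 48 h of compound exposure; nearly all actives have a fitted effect of over 55% in size.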 The method in brief:
as §1

Assay [13] is described as follows: qHTS of pediatric cancer cell lines to identify multiple opportunities for drug repurposing: Confirmatory screen for MG 63 (6-TG R) cells (AID 1347119). Further: nearly all actives have a fitted effect of over 55% in size. The method in brief: as §1
The nature of assay [14]: qHTS of pediatric cancer cell lines to identify multiple opportunities for drug repurposing: Confirmatory screen for Saos-2 cells (AID 1347127). Further: nearly all actives have a fitted effect of over 60% in size. The method in brief: as §1
A short description of assay [15]: qHTS of pediatric cancer cell lines to identify multiple opportunities for drug repurposing: Confirmatory screen for TC32 cells (AID 1347118).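 Further: cells exposed to compound for 48 h before the read; nearly all actives have a fitted effect of over 65% in size.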 The method in brief:
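Luminescent ATP read-out (CellTiter-Glo) of metabolically active TC32 cells after 48 h exposure. Concentration-response curves came from 11-point (MIPE, 0.78 nM–46 µM) or 8-point (NPC, 0.59 nM–46 µM) primary titrations; follow-up used 11 points.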

Assay [16] is described as follows: qHTS of pediatric cancer cell lines to identify multiple opportunities for drug repurposing: Confirmatory screen for RD cells (AID 1347124).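 Further: cells exposed to compound for 48 h before viability readout; nearly all actives have a fitted effect of over 65% in size.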 The method in brief:
as §1
Potency means the concentration at half of the fitted maximal effect.

Sequence of Furin (Homo sapiens) (P09958 whole entry, looked up): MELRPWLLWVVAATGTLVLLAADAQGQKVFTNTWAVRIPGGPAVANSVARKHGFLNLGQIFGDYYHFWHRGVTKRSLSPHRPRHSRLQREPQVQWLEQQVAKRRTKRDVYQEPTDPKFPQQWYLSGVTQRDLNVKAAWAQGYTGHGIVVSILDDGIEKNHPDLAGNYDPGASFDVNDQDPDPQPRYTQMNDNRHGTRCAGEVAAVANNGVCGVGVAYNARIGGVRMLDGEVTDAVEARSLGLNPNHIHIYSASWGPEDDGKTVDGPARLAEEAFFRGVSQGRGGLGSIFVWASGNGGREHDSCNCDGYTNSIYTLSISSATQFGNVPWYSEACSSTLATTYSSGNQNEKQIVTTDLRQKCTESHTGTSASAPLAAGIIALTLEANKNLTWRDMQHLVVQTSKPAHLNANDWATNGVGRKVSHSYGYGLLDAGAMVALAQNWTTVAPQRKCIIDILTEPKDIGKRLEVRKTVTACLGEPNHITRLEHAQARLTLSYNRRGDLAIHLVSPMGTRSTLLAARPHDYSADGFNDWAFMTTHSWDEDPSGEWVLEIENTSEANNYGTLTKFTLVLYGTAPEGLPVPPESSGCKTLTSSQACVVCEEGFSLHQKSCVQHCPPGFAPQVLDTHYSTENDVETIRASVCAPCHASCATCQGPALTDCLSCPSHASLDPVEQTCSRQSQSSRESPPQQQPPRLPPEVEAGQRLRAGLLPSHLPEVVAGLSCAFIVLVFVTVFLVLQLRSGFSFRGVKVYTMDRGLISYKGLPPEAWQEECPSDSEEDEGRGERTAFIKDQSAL

For `CC(C)c1ccccc1Cc1cc(C(=O)Nc2ccc(S(=O)(=O)c3ccccc3C(C)(C)C)cc2)c(O)c(O)c1O`, the Potency entry in [1], in assay [2] and in [3] was “inactive” each time. In addition, the Potency in [4] is 17.1 µM (active).

Turning to `Nc1ccc(C(=O)c2cc3c(ccc4ccccc43)[nH]2)cc1`, the Potency entry in assay [4] was “inactive”.

Turning to `CC(C)CC(=O)Nc1n[nH]c2c1CN(C(=O)C1CCN(C)CC1)C2(C)C`, the Potency result in assay [5], in assay [8], in assay [9] and in assay [4] was “inactive” each time. Moreover, the Potency in assay [6] is 16.5 µM (active); in [7] it was 1.31 µM (active); in [10] it was 5.85 µM (active); in assay [11], 4.18 µM (active).

On to `CCCn1c(=O)c2[nH]c(-c3cnn(Cc4cccc(C(F)(F)F)c4)c3)nc2n(CC)c1=O`, for which, in [4], the Potency result is “inactive”.

For `CN(C1CCc2c(c3ccccc3n2CC(=O)O)C1)S(=O)(=O)c1ccc(F)cc1` (stereo unspecified), the Potency result in assay [4] was “inactive”.

With `CN1CCC(CNc2ccc3ncc(-c4cccc(OC(F)(F)F)c4)n3n2)CC1`, the Potency is 21.5 µM (active) in assay [1], 27.1 µM (active) in [2] and 24.1 µM (active) in [4].

For the compound `N#Cc1c(O)c2c(-c3ccc(-c4ccccc4O)cc3)csc2[nH]c1=O`, the Potency result in [1] was “inactive”. In addition, the Potency is 4.82 µM (active) and 8.79 µM (active) in assay [2]; 9.61 µM (active) in [3]; 8.57 µM (active) in assay [4].

As to `Cn1cncc1[C@@](N)(c1ccc(Cl)cc1)c1ccc2c(c1)c(-c1cccc(Cl)c1)cc(=O)n2C`, the Potency result in assay [4] is “inactive”.

Regarding `CCN(CC)CCCCNc1ncc2cc(-c3cc(OC)cc(OC)c3)c(NC(=O)NC(C)(C)C)nc2n1`, the values for the Potency in [1] and in assay [4] were 24.1 µM (active) and 21.5 µM (active), respectively. Moreover, the Potency entry in assay [3] is “inactive”.

Regarding `Cc1[nH]nc2ccc(-c3cncc(OC[C@@H](N)Cc4ccccc4)c3)cc12`, the Potency was 2.93 µM (active) in [12]; 3.69 µM (active) in assay [13]; 23.3 µM (active) in [5]; 8.27 µM (active) in assay [8]; 47.9 µM (active) in [9]; 4.65 µM (active) in [14]. The Potency in assay [10] was 4.65 µM (active); in assay [11], 2.15 µM (active).

Take `CCCCOc1c(C(=O)c2c(F)cc(C)cc2F)cnc2n[nH]cc12`: in assay [4], the Potency result is “inactive”.

Take `COc1cc(OC2CCN(C)CC2)ccc1Nc1ncc2c(n1)n(C1CCCC1)c(=O)n2C`: in [4], the Potency result is “inactive”.

Take `CC(C)(O)CCc1ccc(OCc2cc(-c3cccc(OC(F)F)c3)c3ncccc3c2)cc1`: in [4], the Potency result is “inactive”.

With `Cc1nc2ccc(CN(C)c3ccc(C(=O)N[C@@H](CCC(=O)O)C(=O)O)s3)cc2c(=O)[nH]1`, the Potency in [15] was 0.0522 µM (active). The Potency entry in assay [6], in [7], in assay [8], in [14], in assay [10] and in assay [11] was “inactive” in each case. Further, the Potency result in [4] is “inactive”.

As to `O=C(O)C1(Cc2cccc(Nc3nccs3)n2)CCC(Oc2cccc(Cl)c2F)CC1` (stereo unspecified), the Potency entry in [1] is “inactive”.

In the case of `O=C(c1cncc(Br)c1)N1CCC(N2CCCC2)CC1`, in assay [4], the Potency result was “inactive”.

Take `CN[C@H]1CCc2cc(OC)c(OC)c(OC)c2-c2ccc(OC)c(=O)cc21`: the Potency entry in assay [5], in [8], in [9] and in [4] was “inactive” each time. For the same compound, the Potency is 0.208 µM (active) in assay [6] and 0.104 µM (active) in [16].

Regarding `CN(C)CC=CC(=O)Nc1cc2c(Nc3ccc(F)c(Cl)c3)ncnc2cc1O[C@H]1CCOC1`, the Potency entry in assay [4] is “inactive”.

Turning to `CN(c1ncccc1CNc1nc(Nc2ccc3c(c2)CC(=O)N3)ncc1C(F)(F)F)S(C)(=O)=O`, the Potency is 7.37 µM (active) in assay [12]; 7.37 µM (active) in [6]; 3.69 µM (active) in assay [7]; 8.27 µM (active) in assay [14]; 5.85 µM (active) in assay [10]; 3.72 µM (active) in [11]. Also, the Potency result in assay [5], in assay [8] and in assay [4] was “inactive” in each case.

As for `Cc1cc(CN2CCN(c3c(Br)cnc4nc(-c5ccc(N6CCN(C)CC6)cc5)[nH]c34)CC2)no1`, the values for the Potency in assay [1], in [2] and in [4] were 24.1 µM (active), 34.1 µM (active) and 24.1 µM (active), respectively.

Take `COc1ccc(CC2c3cc(OC)c(OC)cc3CC[N+]2(C)CCC(=O)OCCCCCOC(=O)CC[N+]2(C)CCc3cc(OC)c(OC)cc3C2Cc2ccc(OC)c(OC)c2)cc1OC` (stereo unspecified): the activity change, negative = inhibition in [4] is 4.96% [at 6.83 µM].

Consider `Cc1ccc(C(=O)Nc2ccc(CN3CCN(C)CC3)c(C(F)(F)F)c2)cc1C#Cc1cnc2cccnn12`, for which the Potency entry in assay [13], in [5] and in assay [10] was “inactive” each time. Besides, the Potency was 2.93 µM (active) in assay [6]; 0.585 µM (active) in assay [7]; 10.4 µM (active) in assay [8]; 5.22 µM (active) in assay [9]; 1.48 µM (active) in assay [11]; 34.1 µM (active) in assay [4].
